Reference: PubChem BioAssay AID1963318 (National Center for Advancing Translational Sciences (NCATS), 2024)
About 100 (7.7%) of roughly 1,300 compounds were called active. Another 19% or so got no clear call; they are omitted. Calls come from the whole dose curve; as a rule, active = well fitted activation curve with a large enough effect; inconclusive = small, poorly fitted or top-dose-only effect; inactive = no such curve, though single readings can be large or run the other way. Not all results are given here. Entries that show only a call come without a potency.

biological target: Luciferin 4-monooxygenase (Photinus pyralis) (UniProt P08659); test: Firefly luciferase (FLuc-C-HiBiT) SDR gain of signal screen - without ATP; conditions: Purified FLuc-C-HiBiT, Nano-Glo HiBiT luminescence, no ATP; series mostly up to 32.7 µM; note: nearly all actives have a fitted effect of over 55% in size
Text: PI: James Inglese Ph.D. National Center for Advancing Translational Sciences (NCATS), National Institute of Health (NIH), Maryland Discovery and optimization of novel protein-binding ligands underlies many of the methods and applications of biology, drug discovery, clinical diagnostics, and environmental toxicology. Assays for detecting the interaction of, for example, a molecule with a macromolecular target also referred to here as the target of interest (TOI) is dependent on a compatible output technology. Depending on the nature and knowledge surrounding the TOI, whether a receptor, enzyme, regulatory subunit or scaffold, or a sequence-defined nucleic acid folded into a complex tertiary structure, assay strategies can vary widely. Here we exploit ligand-biased changes in the structural dynamics of the target protein to control reporter alpha complementation allowing a non-competitive, non-functional, non-separation measure of ligand-target interaction. […] Secondly, we show the specificity and sensitivity of the SDR for the Abelson tyrosine kinase (ABL1) compared to the serine/threonine protein kinase A, using an enriched chemical library of 128 compounds selected, in part, for activity annotated with ABL1 kinase activity using the Pharos database (3). References: (1) A. S. Dixon et al., NanoLuc Complementation Reporter Optimized for Accurate Measurement of Protein Interactions in Cells. ACS Chem Biol 11, 400-408 (2016). […] Chemistry & Biology, 19, 1060 - 1072 (2012). (3) K. J. Kelleher et al., Pharos 2023: an integrated resource for the understudied human proteome. Nucleic Acids Res 51, D1405-D1416 (2023).
1. Reagent. Dispense 4 uL FLuc-C-HiBiT enzyme-buffer solution per well at a final enzyme concentration of 10 nM with or without 10 uM ATP into columns 2-48 of white, solid bottom medium bind 1536-well plates (Greiner Bio-One) by BioRaptr 2. Dispense respective buffer without enzyme at 4 uL/well in column 1 of assay plates. 2. Compounds. Library compounds and PTC124 control added at 23 nL per well, transfer by Pin Tool. 3. Incubation. Incubate enzyme and compounds at room temperature for >30 min, protect from light. 4. Reagent. (SDR assay) Add 3 uL/well of Nano-Glo HiBiT reagent (Promega) to assay plates for SDR assay without ATP. 5. Incubation. Incubate enzyme and substrate or detection reagent at room temperature for 5-10 min, protect from light. 6. Detector. HiBiT SDR assay measured using CCD-based camera (ViewLux) with settings as follows: Exposure, 1 sec; Gain, High; Speed, Slow; Binning, 2X. REFERENCES: Inglese J, Shamu CE and Guy RK, Reporting data from high throughput screening of small molecule libraries, Nature Chemical Biology, 2007, 3(8): 438-441. doi.org/10.1038/nchembio0807-438.
Potency is the fitted concentration of half-maximal effect.

Sequence of Luciferin 4-monooxygenase (Photinus pyralis) (P08659 whole entry, looked up): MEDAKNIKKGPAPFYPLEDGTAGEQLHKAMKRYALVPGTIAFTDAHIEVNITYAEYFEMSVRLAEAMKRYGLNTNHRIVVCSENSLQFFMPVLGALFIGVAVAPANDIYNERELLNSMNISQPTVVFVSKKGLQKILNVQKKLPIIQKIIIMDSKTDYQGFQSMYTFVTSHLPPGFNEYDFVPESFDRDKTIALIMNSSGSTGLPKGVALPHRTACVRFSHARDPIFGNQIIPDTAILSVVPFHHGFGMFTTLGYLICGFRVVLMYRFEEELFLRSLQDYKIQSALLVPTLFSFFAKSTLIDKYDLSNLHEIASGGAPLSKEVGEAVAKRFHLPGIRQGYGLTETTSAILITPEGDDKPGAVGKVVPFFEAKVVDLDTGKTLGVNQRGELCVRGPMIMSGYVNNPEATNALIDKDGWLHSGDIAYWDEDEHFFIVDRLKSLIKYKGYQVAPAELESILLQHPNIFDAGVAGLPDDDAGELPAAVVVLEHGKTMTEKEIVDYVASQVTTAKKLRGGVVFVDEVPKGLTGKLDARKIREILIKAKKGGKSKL

Row | SMILES | Potency
1 | OCC1CCCN(c2ncnc3c2cnn3-c2ccccc2)C1 (centres undefined) | 1.76 µM (active)
2 | CCNC(=O)C1C(c2cccc(NC(=O)c3ccc(OC)cc3)c2)OC(=O)N1Cc1ccc(C)cc1 (centres undefined) | inactive
3 | CC(=O)c1nn(-c2ccc(OC(F)(F)F)cc2)nc1Nc1ccccc1 | inactive
4 | Cc1ccc(Nc2c(-c3ccc(N(C)C)cc3)nc3nc[nH]n23)cc1 | inactive
5 | COc1ccc(CC(=O)Nc2ccc(-c3nc4ccccc4s3)c(C)c2)cc1 | inactive
6 | CC(=O)Nc1ccc(NC(=O)CCCc2nc(-c3ccc(C(C)(C)C)cc3)no2)cc1 | inactive
7 | Cc1nn(-c2ccc(C(C)(C)C)cc2)c(C)c1[C@@H]1C=C[C@@H](NC(=O)c2ccco2)C1 | inactive
8 | O=C(NCc1ccc(F)c(Cl)c1)C1CCN(C(=O)c2ncn3c2COC(c2ccccc2)C3)CC1 (centres undefined) | inactive
9 | Cc1nn(-c2ccc(C(C)C)cc2)c(C)c1[C@@H]1C=C[C@@H](NC(=O)CC2(CC(=O)O)CCCC2)C1 | inactive
10 | O=C(NC1CCN(c2cc(-c3ccc(F)cc3)[nH]n2)C1)c1cc2ccccc2[nH]1 (centres undefined) | inactive
11 | O=C(CSc1ccc(F)cc1)Nc1ccccc1-c1nc2ccccc2s1 | inactive
12 | CC(=O)c1ccc(NC(=O)CSc2nnc(NC(=O)Nc3ccccc3)s2)cc1 | inactive
13 | CNc1nc(C(=O)NCc2ccc3[nH]c(-c4ccc(F)cc4)c(C)c3c2)cs1 | inactive
14 | Cc1cccc(C(=O)Nc2ccc(-c3nc4ccccc4s3)c(C)c2)c1 | inactive
15 | COc1ccccc1OC1(C(=O)O)CCN(c2ncnc3nc[nH]c23)CC1 | inactive
16 | Oc1ccc(-c2nc(C3CC3)nc3c2CCN(Cc2cccc(F)c2)CC3)cc1 | inactive
17 | COc1cccc(-c2nc3ccc(-c4ccc5c(c4)OCO5)cc3o2)c1OC | inactive
18 | Cc1nn(-c2ccc(C(C)C)cc2)c(C)c1[C@@H]1C=C[C@@H](NC(=S)NCC(C)C)C1 | inactive
19 | Cc1ccc(C2Cn3nnc(C(=O)N4CCC(C(=O)NCCc5ccccc5)CC4)c3CO2)cc1 (centres undefined) | inactive
20 | COc1ccc(C)cc1NC(=O)Nc1cccc(-c2ccc(N3CCCCC3)nn2)c1 | 8.81 µM (active)
21 | COc1cc(F)ccc1-c1ccc(COc2ccc3c(cnn3CCC(=O)O)c2)cc1 | inactive
22 | Cc1ccc2cc(CN3CCN(CC(N)=O)CC3)c(-c3cccs3)nc2c1 | inactive
23 | CCOC(=O)C1CCN(C(=O)c2cccc3c2CCN3C(=O)Nc2ccccc2)CC1 | inactive
24 | Cc1ccc(-c2nnc(SCc3ccccc3C)o2)cc1 | inactive
25 | Cc1ccc(C(=O)Nc2ccc(-c3nc4ccccc4s3)c(O)c2)cc1 | inactive
26 | O=C(/C=C/c1ccccc1)Nc1cc(-c2nc3cc(Cl)ccc3o2)ccc1Cl | inactive
27 | O=C(NCC1CC1)C1CCN(C(=O)c2ncn3c2COC(c2ccccc2)C3)CC1 (centres undefined) | inactive

Row | SMILES | Potency
28 | C[S+](=O)([O-])CCn1ncc2cc(OCc3cccc(-c4ccccc4)c3)ccc21 | inactive
29 | CC(C)C(=O)Nc1cc(-c2nc3ccccc3s2)ccc1Cl | inactive
30 | O=C([C@@H]1C[C@@H](O)[C@H](O)[C@@H]2NC(=S)N(c3ccc(OC(F)(F)F)cc3)[C@@H]21)N1CCCCC1 | inactive
31 | Cc1ccc(-c2nc(C(=O)N(C)Cc3ccccc3)no2)cc1 | inactive
32 | O=C(NCc1ccccc1)C1CCN(C(=O)c2ncn3c2COC(c2ccccc2)C3)CC1 (centres undefined) | inactive
33 | CC(=O)Oc1ccccc1C(=O)Nc1ccc(-c2nc3ccc(C)cc3s2)cc1 | inactive
34 | O=C(Nc1ccccc1)c1nc2c(o1)CCN(Cc1cccc(Cl)c1)CC2 | inactive
35 | COc1ccc(-c2nc3ccccc3s2)cc1NC(=O)COc1ccccc1C | inactive
36 | Cn1ccnc1CN1CCc2nc(C(=O)Nc3ccccc3)oc2CC1 | inactive
37 | CCc1cccc(NC(=O)c2cc(-c3ccccc3)n[nH]2)c1 | inactive
38 | OCc1cccc(-c2cc3c(cn2)CN(Cc2ccccc2)CCN3)c1 | inactive
39 | Cc1nnn2c(C(=O)NC3CC3)cccc12 | inactive
40 | Cc1cccc(-c2cccc(NC(=O)C3CCCN(C(=O)CC(F)(F)F)C3)c2)c1 (centres undefined) | inactive
41 | Cc1cc2nn(-c3ccc(Cl)cc3)nc2cc1NC(=O)C(C)C | inactive
42 | Oc1cccc(-c2cc3c(cn2)CN(Cc2cccnc2)CCN3)c1 | inactive
43 | O=C(CCCc1ccccc1)N1CCC2(CC1)CC(O)CCO2 (centres undefined) | inactive
44 | O=C(COc1ccc(Cl)cc1)Nc1ccc(-c2nc3cc(Cl)ccc3o2)c(O)c1 | inactive
45 | OCCN1CCN(c2nc(N3CCCCC3)c3cnn(-c4ccc(Cl)cc4)c3n2)CC1 | inactive
46 | Cc1nn(-c2ccc(C(C)C)cc2)c(C)c1[C@@H]1C=C[C@@H](NC(=O)Nc2ccccc2)C1 | inactive
47 | Cc1cc(C)n(CCC(=O)N2CCC(Cc3noc(C4CC4)n3)C2)n1 (centres undefined) | inactive
48 | Cc1ccc(-n2ncc3c(N4CCC(C(N)=O)CC4)ncnc32)cc1 | inactive
49 | CN1CCN(C[C@@H]2CN(C(=O)CCCc3ccccc3)C[C@@H]2CO)CC1 | inactive
50 | Fc1ccc(Nc2nc(-c3ccccc3F)no2)cc1 | inactive
51 | CN1c2cc(C(=O)Nc3ccccc3)ccc2C(=O)N2CCCCCC21 (centres undefined) | inactive
52 | Cc1ccc(Cl)cc1-n1ncc2c(N3CCC(C(N)=O)CC3)ncnc21 | inactive
53 | COc1ccc(-c2cc(N3CCCC(NC(=O)c4ccsc4)C3)n[nH]2)cc1 (centres undefined) | inactive
54 | OC1(CN2CCCCC2)CCN(c2nc3ccccc3s2)C1 (centres undefined) | inactive
